Source: PubChem BioAssay (NCI)
About 79,000 compounds went through this panel and 15% of them were active in at least one assay; those are over-represented in the sample as a whole. Unmarked numbers belong to inactive results. Active and inactive are the calls of the source. Rule as the data show it: active = growth inhibition above about 70%; inactive = the rest.

What was measured:
[1] = NCI Yeast Anticancer Drug Screen. Data for the rad50 strain (AID 155);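 also: 0% = growth of vehicle-only cultures of the same strain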; conditions: S. cerevisiae rad50 strain growth inhibition, stronger effect = higher value
In short: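 Vehicle-treated cultures provide the reference for the growth inhibition reported for compound-exposed, repair-deficient yeast.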

[2] = NCI Yeast Anticancer Drug Screen. Data for the mec2-1 strain (AID 157); conditions: S. cerevisiae mec2-1 strain, stronger effect = higher value
In short: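 Strain: mec2-1 (DNA repair/cell cycle alteration). Compound exposure, then growth measured; inhibition expressed relative to vehicle.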

[3] = NCI Yeast Anticancer Drug Screen. Data for the sgs1 mgt1 strain (AID 161);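 also: 0% = growth of cultures given vehicle only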; conditions: S. cerevisiae sgs1 mgt1 strain, stronger effect = higher value
In short: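 Test agents were incubated with a DNA-repair-mutant yeast strain. Growth was then read and compared against vehicle-treated controls.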

[4] = NCI Yeast Anticancer Drug Screen. Data for the cln2 rad14 strain (AID 165);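 also: 0% = growth equal to vehicle treated cultures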; conditions: S. cerevisiae cln2 rad14 strain, stronger effect = higher value
In short: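 Compounds are applied to the cln2 rad14 yeast strain, and growth is then compared with that of vehicle-treated cultures to give inhibition.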

[5] = NCI Yeast Anticancer Drug Screen. Data for the bub3 strain (AID 167); conditions: S. cerevisiae bub3 mutant strain, stronger effect = higher value
In short: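 Mutant yeast screening strain plus compound; vehicle-treated cultures serve as the 0% inhibition reference.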

[6] = NCI Yeast Anticancer Drug Screen. Data for the mlh1 rad18 strain (AID 175); conditions: S. cerevisiae mlh1 rad18 strain growth inhibition, stronger effect = higher value
In short: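 Read-out is yeast growth inhibition, calculated against vehicle-only controls. The compound was applied to a strain engineered with DNA damage repair alterations.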

[7] = at 5.0 µM (retest, dose inferred, filed as 0.5)
[8] = at 50.0 µM (retest, dose inferred, filed as 5.0)

SMILES | growth inhibition [1, 7] | growth inhibition [1, 8] | growth inhibition ([1]; at 50.0 µM) | growth inhibition [2, 7] | growth inhibition [2, 8] | growth inhibition ([2]; at 50.0 µM) | growth inhibition [3, 7] | growth inhibition [3, 8] | growth inhibition ([3]; at 50.0 µM) | growth inhibition [4, 7] [%] | growth inhibition [4, 8] | growth inhibition ([4]; at 50.0 µM) | growth inhibition [5, 7] | growth inhibition [5, 8] | growth inhibition ([5]; at 50.0 µM) | growth inhibition [6, 7] | growth inhibition [6, 8] | growth inhibition ([6]; at 50.0 µM)
O=C1c2cccc3cccc(c23)C1(Br)Br | 36% | 99% (active) | 68% | 20% | 99% (active) | 23.4% | 45% | 98% (active) | 70.8% (active) | 37 | 95% (active) | 56.1% | 26% | 97% (active) | 55.6% | 54% | 99% (active) | 67.8%
Cc1ccc(NC(=O)CCC(=O)CC(=O)C(C)(C)C)cc1C | 16% | 7% | 1.1% | 2% | -2% | -14.3% | 13% | 3% | -13.8% | -5 | 4% | 34.8% | -6% | 3% | -7.9% | -2% | -4% | -15.7%
Clc1ccc(C2=C(c3ccccc3)C(c3ccc(Cl)cc3)N3C(=N[C@H]4CCCC[C@@H]43)N2)cc1 (stereo not given in full) | 4% | 15% | 88.2% (active) | 9% | 7% | 88.4% (active) | -14% | -27% | 89.3% (active) | -1 | -5% | 90% (active) | -1% | -1% | 87.7% (active) | 7% | 7% | 91.5% (active)
CCc1c(O)c(O)c(C(C)=O)c2c(O)c(-c3c(C)cc4c(CC)c(O)c(O)c(C(C)=O)c4c3O)c(C)cc12 | -13% | 96% (active) | 94.2% (active) | 9% | 96% (active) | 95.3% (active) | -10% | 96% (active) | 95.2% (active) | -20 | 94% (active) | 92.9% (active) | 11% | 97% (active) | 95.7% (active) | 7% | 96% (active) | 95.5% (active)
CCCCCCOC(=O)COc1ccccc1 | 4% | 2% | 23.6% | 0% | -1% | -0.8% | -1% | 3% | 20.6% | 5 | 1% | 40.8% | 24% | 45% | 15.8% | -1% | 0% | 33.7%
CC1(C)CC(=O)C(/C=N/c2nc(-c3cccc([N+](=O)[O-])c3)cs2)=C(O)C1 | 17% | 99% (active) | 99% (active) | 15% | 99% (active) | 99% (active) | 5% | 99% (active) | 99% (active) | -7 | 99% (active) | 98.5% (active) | 20% | 99% (active) | 99.1% (active) | 14% | 99% (active) | 99% (active)
Cc1ccc(-[n+]2cc([O-])on2)cc1 | -11% | 15% | 27.4% | -10% | -8% | 28.9% | -6% | 0% | -5.5% | -3 | -3% | 64.2% | 10% | 2% | 15.6% | -7% | 22% | 28.4%
COc1ccc2ccc3c(c2c1)CCC(C(=O)O)C3CC(=O)O (stereo not given) | -9% | 9% | 41.9% | -17% | 0% | 97.5% (active) | -11% | 12% | 43.6% | 0 | 27% | 93.8% (active) | -11% | 26% | 77.2% (active) | -30% | 35% | 84% (active)
c1ccc(CCNCc2ccco2)nc1 | -2% | -5% | 42.5% | -7% | -20% | 0.6% | -7% | -26% | -21.2% | -18 | -91% | 23.6% | 3% | -2% | -24.3% | -7% | -3% | 7.7%
COc1ccc(OP2(Oc3ccc(OC)cc3)=NP(Oc3ccc(OC)cc3)(Oc3ccc(OC)cc3)=NP(Oc3ccc(OC)cc3)(Oc3ccc(OC)cc3)=NP(Oc3ccc(OC)cc3)(Oc3ccc(OC)cc3)=N2)cc1 | 41% | 2% | 61.3% | 7% | -9% | 65.8% | 71% (active) | 28% | 67.3% | 0 | -13% | 24.1% | 20% | 35% | 54.5% | 17% | -2% | 78.8% (active)
CCCCCCCC(CC(=O)O)OC(=O)CC(CCCCCCC)OC1OC(C)C(O)C(O)C1OC1OC(C)C(O)C(O)C1O (stereo not given) | -62% | 68% | 87.2% (active) | -26% | -5% | 91.8% (active) | -43% | 55% | 92.3% (active) | -42 | 37% | 82.3% (active) | -47% | 96% (active) | 89.5% (active) | -68% | 96% (active) | 84.2% (active)
C=CCc1cc(C(=O)OCC)cc(OC)c1O | 78% (active) | 97% (active) | 5.15% | 22% | 98% (active) | -1.1% | 34% | 91% (active) | 3.9% | 20 | 95% (active) | -23.4% | 19% | 95% (active) | 74% (active) | 44% | 97% (active) | -0.35%
FC(F)(F)c1ccc(Nc2ccc(C(F)(F)F)cc2)cc1 | 9% | 100% (active) | 99.6% (active) | -17% | 100% (active) | 99.8% (active) | 12% | 100% (active) | 99.6% (active) | -5 | 100% (active) | 99.6% (active) | -3% | 99% (active) | 99.7% (active) | 12% | 100% (active) | 99.8% (active)
C=CCOC(=O)CCC(=O)N(CC)CC | 4% | -10% | -8.95% | -1% | 1% | -12.7% | -6% | -11% | -25.1% | -7 | 0% | 72.5% (active) | -2% | 1% | -7.35% | -2% | -10% | -2.3%
COc1cc(C(=O)C2OC2c2ccc(Cl)cc2)c([N+](=O)[O-])cc1OC (stereo not given) | 25% | 51% | 54% | 22% | 47% | 26.4% | 24% | 61% | 54% | 36 | 57% | 58.5% | 15% | 51% | 36.8% | 36% | 85% (active) | 64.2%
CC(=O)NC1=C(Sc2ccc([N+](=O)[O-])cc2)C(=O)c2ccccc2C1=O | 96% (active) | 98% (active) | 61.4% | 98% (active) | 96% (active) | 11.1% | 98% (active) | 99% (active) | 21.9% | 46 | 13% | -18.1% | 75% (active) | 5% | 62% | 98% (active) | 99% (active) | 51.5%
CC(=O)Nc1cc(F)c2c(c1)Cc1ccccc1-2 | 5% | 77% (active) | -1.75% | -2% | 59% | 19.5% | -1% | 84% (active) | -16.8% | 0 | 77% (active) | 89.4% (active) | 2% | 83% (active) | 90.5% (active) | 4% | 78% (active) | -14.2%
CC1(C)C(=O)N(CCCCCCN2C(=O)C(C)(C)c3ccccc32)c2ccccc21 | 20% | 20% | 79.5% (active) | 4% | 4% | 78% (active) | 5% | 5% | 81.5% (active) | -11 | -11% | 83.5% (active) | 12% | 12% | 73.2% (active) | 3% | 3% | 78.5% (active)
COC(=O)C1=C(C(=O)OC)C2(C)OC1C(=O)C21CC1 (stereo not given) | 15% | 85% (active) | 88.3% (active) | 18% | 94% (active) | 84.6% (active) | 23% | 94% (active) | 86.8% (active) | 6 | 70% (active) | 76.2% (active) | 20% | 91% (active) | 93.6% (active) | 18% | 94% (active) | 94.5% (active)
Clc1ccc(C2=CCCc3ccccc32)cc1 | -3% | 1% | 91.1% (active) | 6% | -4% | 96.2% (active) | -14% | 7% | 95.8% (active) | 5 | -19% | 95.7% (active) | 6% | -2% | 88.5% (active) | -2% | 3% | 96.5% (active)
